The structures appear in SMILES notation. Out of some 86,000 compounds screened, about 1,400 (1.6%) were called active. What follows is part of a selection rich in actives, with near analogues and random picks from the rest. Values without a mark were called inactive. Cut-off read from the data, not from the text of the source: active = inhibition above about 50%; inactive = the rest.

Usually inhibition stands for the drop in the measured response relative to a control, in per cent.

Sequence of Estrogen receptor (Homo sapiens) (P03372 whole entry, looked up, the tested form may be a part): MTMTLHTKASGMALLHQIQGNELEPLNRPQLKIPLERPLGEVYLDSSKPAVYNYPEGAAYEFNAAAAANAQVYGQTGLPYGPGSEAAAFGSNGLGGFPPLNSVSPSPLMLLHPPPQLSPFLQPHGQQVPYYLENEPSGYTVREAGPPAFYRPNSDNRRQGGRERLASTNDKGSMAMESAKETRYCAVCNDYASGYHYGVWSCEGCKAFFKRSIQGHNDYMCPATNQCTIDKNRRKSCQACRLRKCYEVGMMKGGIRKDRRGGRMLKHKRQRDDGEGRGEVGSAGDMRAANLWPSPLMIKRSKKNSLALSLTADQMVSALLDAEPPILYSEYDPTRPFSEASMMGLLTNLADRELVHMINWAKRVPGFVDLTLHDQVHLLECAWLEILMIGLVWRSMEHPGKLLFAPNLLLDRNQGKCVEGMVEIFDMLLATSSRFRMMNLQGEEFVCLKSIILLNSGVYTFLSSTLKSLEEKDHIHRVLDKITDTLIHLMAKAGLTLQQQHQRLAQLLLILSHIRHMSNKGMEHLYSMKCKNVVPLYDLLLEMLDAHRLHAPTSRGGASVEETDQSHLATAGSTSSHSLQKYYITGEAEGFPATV

This test addresses Estrogen receptor (Homo sapiens) (UniProt P03372). Description: blockers of SRC-1 peptide recruitment to ERα – biochemical, TR-FRET, ERα LBD, estradiol-bound, primary screen (AID 629).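 Note: 0% = receptor plus peptide control and 100% = peptide only without receptor.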 Particulars: TR-FRET ER-alpha LBD / SRC-1 peptide, at 25.6 µM, stronger effect = higher value. For orientation: In TR-FRET formats the signal depends on donor and acceptor labels being close together.
With `Cc1cnc(C(=O)OCC(=O)Nc2ccc(Cl)cc2Cl)cn1`, the inhibition was -9.26%.

Regarding `Cc1cc(C)c2c(n1)nn1c(N3CCN(c4cccc(Cl)c4)CC3)cc(C)nc21`, the inhibition is 73.8% (active).

On to `Cc1cc(C(=O)OC(C)C(=O)Nc2cccc(S(=O)(=O)N3CCOCC3)c2)c(C)o1` (stereo unspecified), for which the inhibition is 0.74%.

Consider `COc1ccc(Cc2nnc(NS(=O)(=O)Cc3ccccc3)s2)cc1`, for which the inhibition is -16.5%.

As for `CNc1nc(SC)nc(N(C#N)CC(=O)OC)n1`, the inhibition is -12.1%.

With `Cc1ccccc1NC(=O)c1ccccc1`, the inhibition is -4.17%.

Take `CCOc1ccc2c(c1)C(c1ccc(C)cc1)=NNC(c1ccc(C)cc1)=N2`: the inhibition was -14.6%.

`CCc1nnc(NC(=O)CCC(=O)NCc2ccccc2OC)s1`: the inhibition was -1.4%.

As for `CN(C)c1ccnc2sc3c(=O)n(-c4ccc(Cl)cc4)cnc3c12`, the inhibition is 42.5%.

In the case of `Cn1c(=NC(=O)CSCC(=O)N2CCOCC2)sc2ccccc21`, the inhibition was -10.2%.

For the molecule `COc1cc2c(cc1NC(=O)CN1CCN(S(=O)(=O)c3ccc(F)cc3)CC1)oc1ccccc12`, the inhibition was 14.2%.

Turning to `COc1ccc(-c2nnc(SCC(=O)c3ccc4c(c3)OCCO4)o2)cc1`, the inhibition is 22.7%.

On to `COc1ccc(S(=O)(=O)N/N=C\c2ccc(OC)c(COc3ccc(C)cc3[N+](=O)[O-])c2)cc1`, for which the inhibition is 17.7%.

Regarding `Cc1cccc(N2CCN(C(c3ccc(N(C)C)cc3)c3nnnn3C(C)(C)C)CC2)c1C` (stereo unspecified), the inhibition was 1.11%.

Turning to `COc1ccc(C(=O)Nc2nc(-c3ccc(S(=O)(=O)N4CCOCC4)cc3)cs2)cc1`, the inhibition is 3.26%.

With `CC(=O)C1=C(C)NC(=O)NC1c1cc(Br)ccc1OCC#N` (stereo unspecified), the inhibition is -10.9%.

For `CCc1nnc(NC(=O)CSc2nc3ccccc3c(=O)n2CCCOC)s1`, the inhibition is 14.8%.

On to `CCOc1ccccc1C(=O)NCc1ccco1`, for which the inhibition was 10.6%.

On to `Oc1ccc(-c2onc3ccc(Cl)cc23)cc1`, for which the inhibition was 2.22%.

With `Cc1cc(C)nc(N2CCN(c3ncnc4c3oc3ccccc34)CC2)n1`, the inhibition is 16.1%.

Regarding `O=c1c2ccccc2nc(CSc2nnnn2-c2ccccc2)n1-c1ccccc1`, the inhibition was 70% [fluorescence artefact?] (active).

As for `Brc1ccc(-c2nnc(-c3ccccc3)o2)o1`, the inhibition is 12.2%.

Consider `CC(=O)Nc1ccc(S(=O)(=O)Nc2cccc(NC(=O)C(C)(C)C)c2)cc1`, for which the inhibition was -5.55%.

`COc1ccc(C)cc1-n1nnnc1SCC(=O)c1cc(C)n(Cc2ccco2)c1C`: the inhibition is 56% [fluorescence artefact?] (active).

For `O=C(Nc1ccc2nc3n(c(=O)c2c1)CCCCC3)c1ccccc1Cl`, the inhibition is 1.87%.

As to `COc1ccc(C(=O)N2CC3(C)CC2CC(C)(C)C3)cc1OC` (stereo unspecified), the inhibition was -3.82%.

`CCOc1cccc(-c2nn3c(-c4ccccn4)nnc3s2)c1`: the inhibition was 2.04%.

On to `CC1=C(C(=O)Nc2ccccc2)C(c2ccco2)C(C#N)=C(SCC(N)=O)N1` (stereo unspecified), for which the inhibition is -3.05%.

For `Cc1cccc(C(=O)Nc2ccccc2N2CCN(c3ccc(F)cc3)CC2)c1`, the inhibition is -12.2%.

As to `O=C(Nc1nncs1)c1cccc(S(=O)(=O)N2CCCCC2)c1`, the inhibition was -7.35%.

As to `O=C(COC(=O)CCC(=O)c1cccs1)NCc1ccco1`, the inhibition is 71.3% (active).

In the case of `Cc1cccn2c(=O)c(/C=C(\C#N)S(=O)(=O)c3ccc(Cl)cc3)c(N3CCC(C(N)=O)CC3)nc12`, the inhibition is -0.02%.

Take `CCCC1(C(=O)OCC)NC(c2ccc(N(C)C)cc2)C2C(=O)N(c3ccc4c(c3)OCCO4)C(=O)C21` (stereo unspecified): the inhibition was -19%.

`Cn1c(=NC(=O)c2cnccn2)sc2ccccc21`: the inhibition was 56.8% [fluorescence artefact?] (active).

For `O=C(c1ccc2c(c1)OCO2)N1CCOCC1`, the inhibition was -17.2%.

With `COC(=O)c1cc2nc(-c3ccccc3)cc(C(F)(F)F)n2n1`, the inhibition was -12%.

In the case of `O=S(=O)(NCC1OCCc2ccccc21)c1ccccc1` (stereo unspecified), the inhibition was -3.46%.

With `CCCNC(=O)CN(Cc1ccccc1F)S(=O)(=O)c1ccc(C)cc1`, the inhibition was 5.89%.

For the molecule `CC(=O)Nc1cccc(Oc2cc(C#N)c(C#N)cc2N2CCOCC2)c1`, the inhibition is 8.98%.

As for `O=C(CN1C(=O)CC(c2ccccc2)=Nc2ccccc21)NC1CCCCC1`, the inhibition is -6.54%.

Take `O=C(NCc1ccco1)c1cccn2c(=O)c3cc(Br)ccc3nc12`: the inhibition was 56.4% [fluorescence artefact?] (active).

For `N#CCSc1nc2ccccc2c(=O)n1-c1ccccc1`, the inhibition was 1.7%.

Consider `CCCCCCc1cc2cc(-c3nnc(-c4ccccc4)o3)c(=O)oc2cc1O`, for which the inhibition is 53.5% (active).

As to `Cc1nc(NC(=O)C2CCCCC2)sc1C`, the inhibition was 0.45%.

Consider `N#Cc1c(NC(=O)CSc2nc3ccccc3c(=O)n2Cc2ccco2)sc2c1CCCC2`, for which the inhibition was 61.9% [fluorescence artefact?] (active).

With `O=C(NCC(=O)N(Cc1cccs1)C(C(=O)NC1CCCCC1)c1ccco1)c1cccs1` (stereo unspecified), the inhibition was -0.84%.

For the molecule `CC1CCc2c(sc(NC(=O)c3ccc(Cn4cc(Br)cn4)o3)c2C(N)=O)C1` (stereo unspecified), the inhibition is 50.6% (active).

`Cc1ccc(OC(=O)c2ccccc2C(=O)OCC(F)(F)C(F)F)cc1`: the inhibition is -6.39%.

As for `CN1CCc2c(sc3c2c(NCc2ccco2)nc2nnnn23)C1`, the inhibition is 84.9% [fluorescence artefact?] (active).

Regarding `CC(C)(C)c1ccc(OC2=CS(=O)(=O)c3ccccc32)cc1`, the inhibition is -1.62%.

Take `COCCCn1c2nc3ccccc3nc2c2c(=O)n(Cc3ccc(Cl)cc3)c(C)nc21`: the inhibition is 22.2%.

For `Cn1c(=NC(=O)CSCC(=O)N2CCCCC2)sc2ccccc21`, the inhibition is -2.22%.

Consider `N#CC(=C1CCCC1)c1nc(-c2ccc(Cl)cc2)cs1`, for which the inhibition is -5.55%.

For `c1ccc(-c2nc(NCc3ccco3)c3ccccc3n2)cc1`, the inhibition was 2.5%.

With `Cc1ccc(/C=N/NC(=O)C2=NNC(c3ccccc3)(c3ccccc3)C2)c(O)c1`, the inhibition is 21.9%.

For `CCOC(=O)c1ccc2c(c1)nc(SCC(=O)NC(C)C)n2CC`, the inhibition is 26.4%.

As for `CN(Cc1ccccc1)C(=O)COc1ccccc1`, the inhibition is 21%.

For `Cc1ccccc1-c1nnc(SCC(=O)NCc2ccc3c(c2)OCO3)n1C`, the inhibition is -3.86%.

In the case of `C=CCc1ccc(OCCOc2cccc(/C=N/n3cnnc3)c2)c(OC)c1`, the inhibition was -8.6%.

With `Cc1nc(NNC(=O)c2ccccc2)cc(-c2ccccc2)n1`, the inhibition was -1.45%.

Take `CCNCc1cc2cc(C)ccc2[nH]c1=O`: the inhibition was 5.96%.

`COc1cccc(NC(=O)Cc2ccc(C)cc2)c1`: the inhibition is -3.07%.

As for `COc1cc(OC)c(C(=O)NC2CCCCCC2)cc1OC`, the inhibition was -10.8%.

Regarding `Cc1nnc(SC(C)C(=O)Nc2ccc(S(=O)(=O)NC3CCCCC3)cc2)s1` (stereo unspecified), the inhibition was 21.6%.

`CCOc1ccccc1/C=c1\sc2nc(-c3ccco3)nn2c1=O`: the inhibition was 57.2% (active).

Consider `COc1ccc(S(=O)(=O)Nc2ccc(F)cc2)c(C)c1C`, for which the inhibition was 10.1%.

For `COc1ccc(Cl)cc1NC(=O)c1oc(C)nc1C`, the inhibition was 53.9% (active).

Consider `COc1ccc(C(=O)Cc2cnn(-c3ccccc3)c2)c(O)c1`, for which the inhibition is -7.1%.

Regarding `COc1ccccc1N1CCN(C(=O)c2cn(-c3ccccc3)nc2-c2cccnc2)CC1`, the inhibition is 0.39%.

As to `COc1ccc(-n2c(SCC(=O)Nc3sc4c(c3C#N)CCCC4)nnc2-c2ccc(O)cc2)cc1`, the inhibition is 78.5% [fluorescence artefact?] (active).

With `COc1cc(OC)c(C(=O)Nc2ccc(N(C)C)cc2)cc1OC`, the inhibition was 63.9% [fluorescence artefact?] (active).

With `COc1ccc(NC(=O)CSc2nnc(-c3cccs3)n2Cc2ccco2)cc1OC`, the inhibition is -0.83%.

Take `CCOC(=O)c1ccccc1NS(=O)(=O)c1ccc(OC)cc1`: the inhibition is -11.3%.

For `CCOC(=O)c1[nH]c2ccc(OC)cc2c1NC(=O)CCN1CCN(Cc2ccccc2)CC1`, the inhibition is 0.69%.

Consider `COc1ccc(C2CC(c3cccs3)=Nc3ccccc3S2)cc1OC` (stereo unspecified), for which the inhibition is 15.7%.

Regarding `COc1ccc(-n2nnnc2SCC(=O)Nc2ccccc2)cc1`, the inhibition is -12.4%.

With `O=C(CCN1CCc2ccccc2C(O)(c2ccccc2)C1)c1ccc2c(c1)OCCO2` (stereo unspecified), the inhibition was 6.71%.

Take `Cn1c2ccccc2c2c(C(=O)N3CCN(c4ccc(F)cc4)CC3)cn(C3CCCC3)c(=O)c21`: the inhibition was 8.84%.

As to `O=C1CCCc2nn(-c3ccccc3)nc21`, the inhibition was -5.5%.

Turning to `COc1ccc(-c2nnc(SCC(=O)c3ccco3)n2-c2ccccc2)cc1`, the inhibition was 11%.

Take `O=c1c2ccccc2nnn1CSc1nnnn1-c1ccccc1`: the inhibition was -0.34%.

In the case of `O=C(CN1CCN(S(=O)(=O)c2ccc(F)cc2)CC1)Nc1ccccc1F`, the inhibition was 64.5% [fluorescence artefact?] (active).

For `NC(=O)C1(N2CCCCC2)CCN(C2CC(=O)N(Cc3ccc(N4CCCC4=O)cc3)C2=O)CC1` (stereo unspecified), the inhibition was -9.78%.

For `COc1ccc(Cc2nnc(NC(=O)Cc3cccs3)s2)cc1`, the inhibition was 97.3% [fluorescence artefact?] (active).

For `Cc1ccc(Nc2nnc(SCc3ccccc3)s2)cc1`, the inhibition was -0.81%.

In the case of `CCCc1noc2c1/C(=N\O)CCC2`, the inhibition is -11.6%.

Consider `Cc1ccc(NC(=S)NC(NC(=O)Cc2cccc3ccccc23)C(Cl)(Cl)Cl)cc1` (stereo unspecified), for which the inhibition was 57% [fluorescence artefact?] (active).

On to `O=C(Cc1ccccc1)Nc1c(C(=O)N2CCCCCC2)cnn1-c1ccccc1`, for which the inhibition was -5.17%.

In the case of `CN(c1ccc(C(=O)NCc2ccccn2)cc1)S(C)(=O)=O`, the inhibition was -0.26%.

In the case of `CSc1ccc(S(=O)(=O)Nc2cccc(F)c2)cc1`, the inhibition was 61.3% (active).

`CCOc1ccc2cc(C#N)c(SCC(=O)OC)nc2c1`: the inhibition was 17.3%.

The record behind these values is PubChem BioAssay AID629 (Emory University Molecular Libraries Screening Center, 2007).
